Drawing on PubChem BioAssay (NCI), this text covers growth for 13 compounds.

Values joined by “and” are separate entries in the source; they are usually repeats but may differ in a detail not shown here. Equal entries are not always repeated. The panel holds about 83,000 compounds, 20% with a hit somewhere; the sample as a whole holds those more often.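 Values shown are percent growth following 48 h exposure of cells in 96-well plates to a single concentration of compound; below 10 was considered active.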 A number with no mark means an inactive call. Active and inactive are the calls of the source.

Common to all, as to experiment: NCI-60 one-dose screen, 48 h (100 = growth as untreated, 0 = no growth, -100 = all killed)
In one assay the test system is HCT-15 colon. The conditions noted are these: 10 µM.
The test system of the next assay is HT29 colon. The conditions noted are these: 10 µM.
Another assay concerns SNB-19 CNS. Conditions: 10 µM.
In the next assay the test system is U251 CNS. The conditions noted are these: 10 µM unless noted.
Another assay concerns PC-3 prostate. The conditions noted are these: 10 µM.
The next assay deals with SK-MEL-5 melanoma. Conditions: 10 µM unless noted.
For a further assay, the system named is UACC-62 melanoma. Conditions: 10 µM.
In a further assay the test system is LOX IMVI melanoma. Conditions: 10 µM unless noted.
For a further assay, the system named is SK-MEL-28 melanoma. The conditions noted are these: 10 µM.
For the next assay, the system named is SNB-75 CNS. Conditions: 10 µM.

For the compound `NNc1c2ccccc2nc2ccccc12`, the growth in the assay with HCT-15 colon was 35.1%; with HT29 colon, 34.5%; with SNB-19 CNS, 56.9%; in the assay with U251 CNS, 48%; in the assay on PC-3 prostate, 50.7%; in the assay on SK-MEL-5 melanoma, 22%. The figures for the growth in the assay with UACC-62 melanoma, with LOX IMVI melanoma and in the assay on SK-MEL-28 melanoma were 45.2%, 58.7% and 76.7%, respectively.
For the compound `O=C(Nc1ccc(C(=O)O)c(O)c1)c1ccccc1`, the growth is 104% and 99% in the assay on HCT-15 colon; 103% and 105% in the assay on HT29 colon; 96.4% and 96.3% in the assay with SNB-75 CNS; 107% and 102% with SNB-19 CNS; 96.6% and 104% in the assay with U251 CNS; 91% and 97.5% in the assay on PC-3 prostate. Moreover, the growth is 107% and 106% in the assay with SK-MEL-5 melanoma; 96.7% and 96.4% in the assay on UACC-62 melanoma; 97.4% and 97% with LOX IMVI melanoma; 110% and 151% in the assay with SK-MEL-28 melanoma.
Regarding `O=C(/C=C/c1ccccn1)c1ccccc1`, the growth in the assay on HCT-15 colon is -8.15% (active); in the assay with HT29 colon it was -67.2% (active); with SNB-75 CNS it was 66.2%; in the assay with SNB-19 CNS, 61.8%; in the assay with U251 CNS, -31.4% (active); with PC-3 prostate, 69.3%. Also, the growth in the assay on SK-MEL-5 melanoma was 74.7%; with UACC-62 melanoma it was 82.4%; in the assay on LOX IMVI melanoma, -31.2% (active); in the assay with SK-MEL-28 melanoma, 100%.
In the case of `CCC(C)(C)c1cc(O)c(C(C)(C)CC)cc1O`, the growth was 43.8% in the assay on HCT-15 colon; 28.5% with HT29 colon; 52.1% with SNB-75 CNS; 21.8% with SNB-19 CNS; 30.4% with U251 CNS; 32.3% in the assay with PC-3 prostate. For the same compound, the growth is 22.8% in the assay on SK-MEL-5 melanoma, 35.4% with UACC-62 melanoma, 13% in the assay with LOX IMVI melanoma and 43.5% with SK-MEL-28 melanoma.
For the compound `O=C1C=CC(=CC=C2C=CN(CCCCCCCCCCCO)C=C2)C=C1`, the growth in the assay with HCT-15 colon was 89.8%; in the assay with HT29 colon, 22.5%; in the assay on SNB-75 CNS, 53.4%; with U251 CNS it was 25%; in the assay with PC-3 prostate, 17.5%; in the assay on SK-MEL-5 melanoma it was -54.3% (active). For the same compound, the results for the growth in the assay on UACC-62 melanoma, in the assay on LOX IMVI melanoma and in the assay with SK-MEL-28 melanoma were 29.6%, 18.8% and 37.6%, respectively.
Turning to `CN1CCN(CCCN2c3ccccc3Sc3ccc(C(F)(F)F)cc32)CC1`, the growth was 29.3% with HCT-15 colon; 5.41% (active) with HT29 colon; 52.5% in the assay with SNB-75 CNS; 73.8% with SNB-19 CNS; 27.9% with U251 CNS; 39.8% with PC-3 prostate. The growth in the assay on SK-MEL-5 melanoma was 24.5%; in the assay with LOX IMVI melanoma it was 15.3%; in the assay with SK-MEL-28 melanoma it was -45.4% (active).
Regarding `CCO/C=C1\SC(=S)N(c2cccc(O)c2)C1=O`, the growth was 104% with HCT-15 colon; 98.5% in the assay with HT29 colon; 74.7% in the assay with SNB-75 CNS; 96.3% in the assay with SNB-19 CNS; 102% in the assay on U251 CNS; 98% in the assay on PC-3 prostate. Moreover, the growth in the assay on SK-MEL-5 melanoma was 99.4%; in the assay on UACC-62 melanoma it was 103%; in the assay on LOX IMVI melanoma it was 103%; in the assay on SK-MEL-28 melanoma it was 102%.
For the compound `NC1=C(Cl)C(=O)c2ccccc2C1=O`, the growth was 51% in the assay on HCT-15 colon; 58.8% with HT29 colon; 72.1% in the assay with SNB-19 CNS; 50.5% in the assay on U251 CNS; 53% in the assay on PC-3 prostate; -80.8% (active) with SK-MEL-5 melanoma. In addition, the growth in the assay on UACC-62 melanoma was -41.4% (active); with LOX IMVI melanoma, 19.2%; in the assay with SK-MEL-28 melanoma, 105%.
Take `Oc1ccc(N=Nc2ccccn2)c(O)c1`: the growth in the assay with HCT-15 colon was 30.5%; in the assay on HT29 colon, 21.6%; with SNB-19 CNS, 31.2%; with U251 CNS it was 24.2%; in the assay with PC-3 prostate, 36.1%; in the assay on UACC-62 melanoma it was -34.1% (active). Also, the growth in the assay on LOX IMVI melanoma is 8.85% (active); with SK-MEL-28 melanoma, 31.7%.
`NNc1ccc2ccccc2c1`: the growth is 91.2% and 97% in the assay on HCT-15 colon; 99.8% and 104% in the assay with HT29 colon; 99% and 102% with SNB-19 CNS; 103% and 101% with U251 CNS; 73% and 82% with PC-3 prostate; 89.3% and 87.6% in the assay on SK-MEL-5 melanoma. For the same compound, the growth was 78% and 99.9% in the assay with UACC-62 melanoma; 75.5% and 91.7% in the assay with LOX IMVI melanoma; 111% and 114% in the assay with SK-MEL-28 melanoma.
`OCC(O)C(O)C(O)C(/C=N/Nc1ccccc1)=N/Nc1ccccc1` (stereo not drawn): the growth is 75% in the assay on HCT-15 colon; 93.2% in the assay with HT29 colon; 97.4% in the assay with SNB-19 CNS; 90.9% in the assay with U251 CNS; 72.6% in the assay with PC-3 prostate; 86.8% with SK-MEL-5 melanoma. Besides, the figures for the growth in the assay on UACC-62 melanoma, in the assay on LOX IMVI melanoma and in the assay with SK-MEL-28 melanoma were 43.6%, 51.8% and 103%, respectively.
Regarding `CCCCCCCCCCCC[N+](C)(C)Cc1ccccc1`, the growth in the assay on HCT-15 colon was 90.8%; with HT29 colon it was 5.91% (active); in the assay with SNB-19 CNS, 20.5%; in the assay with U251 CNS it was 17.3%; in the assay on PC-3 prostate it was -18.7% (active); in the assay on SK-MEL-5 melanoma, -87.1% (active). For the same compound, the growth is -41.2% (active) in the assay with UACC-62 melanoma, 25.9% in the assay with LOX IMVI melanoma and 17.5% in the assay with SK-MEL-28 melanoma.
As to `CCCCCC(C)c1ccc(O)c(C)c1` (stereo not drawn), the growth in the assay on HCT-15 colon is 103%; with HT29 colon it was 103%; with U251 CNS, 107%; in the assay with PC-3 prostate, 103%; in the assay on SK-MEL-5 melanoma, 104%; in the assay on LOX IMVI melanoma, 98%. The growth with SK-MEL-28 melanoma is 111%.
